PubChem BioAssay (Tox21)
Results filed as inconclusive are left out. A call without a number means that no potency is given here. Active and inactive are the calls of the source. Unless noted, calls follow the shape of the full dose curve.

Tests used:
[1] = qHTS assay to identify small molecule antagonists of the sonic hedgehog signaling (Shh) pathway (AID 1259369); also: nearly all actives have a fitted effect of over 45% in size; also: potency is read from the fitted curve at half-maximal effect
Summary of the method: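 Cells are plated and held 4hr at 37 C, compounds (DMSO) are pinned in, conditioned medium is added to stimulate the pathway, and after 24hr luciferase reagent is added for 30min before luminescence is read.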

[2] = qHTS assay to identify small molecule agonists of the androgen receptor (AR) signaling pathway in the presence of an antagonist - cell viability counter screen (AID 1259379; active = well fitted curve in the direction sought with a large enough effect in the repeat runs; an effect the other way counts as inactive or inconclusive; also: nearly all actives have a fitted effect of over 25% in size; also: potency is read from the fitted curve at half-maximal effect)
Summary of the method: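 Cytotoxicity is assessed by CellTiter-Fluor in MDA-kb2 cells carrying an MMTV-driven luciferase reporter. Cells receive 3.0uM nilutamide plus compounds at 15 concentrations and incubate 16 hr at 37C without CO2 before fluorescence reading.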

[3] = qHTS assay to identify small molecule agonists of the estrogen receptor beta (ER-beta) signaling pathway - cell viability counter screen (AID 1259380; active = well fitted curve in the direction sought with a large enough effect in the repeat runs; an effect the other way counts as inactive or inconclusive; also: nearly all actives have a fitted effect of over 30% in size; also: potency is read from the fitted curve at half-maximal effect)
Summary of the method: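 Cytotoxicity is measured in parallel with the reporter screen: after 16 hr compound exposure at 37C and a 2 hr LiveBLAzer step, CellTiter-Glo is added to the same ER-beta-UAS-bla HEK293T wells and luminescence read after 30 min.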

[4] = qHTS assay to identify small molecule antagonists of the estrogen receptor beta (ER-beta) signaling pathway - cell viability counter screen (AID 1259382; active = well fitted curve in the direction sought with a large enough effect in the repeat runs; an effect the other way counts as inactive or inconclusive; also: nearly all actives have a fitted effect of over 55% in size; also: potency is read from the fitted curve at half-maximal effect)
Summary of the method: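 Cytotoxicity counter screen multiplexed with the beta-lactamase antagonist assay: GripTite HEK293T ER-beta-bla cells were treated 16 hr with test chemicals in the presence of 1nM 17-beta-estradiol, and viability was measured by CellTiter-Glo.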

[5] = molecular target: Estrogen receptor (Homo sapiens) (UniProt P03372); assay: qHTS assay to identify small molecule agonists of the estrogen receptor alpha (ER-alpha) signaling pathway in the presence of an antagonist (AID 1259383); also: top concentration of the series differs between compounds; nearly all actives have a fitted effect of over 15% in size
Chain of Estrogen receptor (Homo sapiens) (P03372 whole entry, looked up): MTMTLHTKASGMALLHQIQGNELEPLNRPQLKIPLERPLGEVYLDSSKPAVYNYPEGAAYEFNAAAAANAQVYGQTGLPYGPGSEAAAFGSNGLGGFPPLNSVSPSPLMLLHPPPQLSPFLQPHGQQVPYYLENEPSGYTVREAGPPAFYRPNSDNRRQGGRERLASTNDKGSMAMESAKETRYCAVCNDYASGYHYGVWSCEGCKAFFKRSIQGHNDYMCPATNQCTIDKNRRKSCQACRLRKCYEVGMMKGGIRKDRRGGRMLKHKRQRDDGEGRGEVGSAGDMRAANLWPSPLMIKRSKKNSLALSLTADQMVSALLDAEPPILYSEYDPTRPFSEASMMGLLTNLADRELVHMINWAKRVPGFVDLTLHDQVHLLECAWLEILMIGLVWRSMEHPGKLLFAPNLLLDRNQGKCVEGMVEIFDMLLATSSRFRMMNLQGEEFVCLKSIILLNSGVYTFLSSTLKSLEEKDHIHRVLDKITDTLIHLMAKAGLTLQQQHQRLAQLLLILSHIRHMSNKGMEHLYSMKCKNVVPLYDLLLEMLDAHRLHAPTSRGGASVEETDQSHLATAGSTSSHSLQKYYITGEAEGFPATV
Summary of the method: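 Agonist-mode confirmation in the presence of the ER antagonist ICI-182,780 at 10.0nM final. Breast-derived VM7Luc4E2 reporter cells were exposed to compounds for 22hr, and ERE-driven luciferase was quantified by luminescence.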

[6] = qHTS assay to identify small molecule agonists or antagonists of the thyroid stimulating hormone receptor (TSHR) signaling pathway - wild type cell line counter screen (AID 1259384)
Summary of the method: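 Counter screen in untransfected Hek293: compounds (15-point titration, triplicate) plus phosphodiesterase inhibitor Ro20-1724 added after 18 h plating; 30 min RT. Intracellular cAMP via competitive d2/cryptate immunoassay, 1 h incubation.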

[7] = molecular target: Thyrotropin receptor (Homo sapiens) (UniProt P16473); assay: qHTS assay to identify small molecule antagonists of the thyroid stimulating hormone receptor (TSHR) signaling pathway (AID 1259385); also: nearly all actives have a fitted effect of over 20% in size
Chain of Thyrotropin receptor (Homo sapiens) (P16473 whole entry, looked up): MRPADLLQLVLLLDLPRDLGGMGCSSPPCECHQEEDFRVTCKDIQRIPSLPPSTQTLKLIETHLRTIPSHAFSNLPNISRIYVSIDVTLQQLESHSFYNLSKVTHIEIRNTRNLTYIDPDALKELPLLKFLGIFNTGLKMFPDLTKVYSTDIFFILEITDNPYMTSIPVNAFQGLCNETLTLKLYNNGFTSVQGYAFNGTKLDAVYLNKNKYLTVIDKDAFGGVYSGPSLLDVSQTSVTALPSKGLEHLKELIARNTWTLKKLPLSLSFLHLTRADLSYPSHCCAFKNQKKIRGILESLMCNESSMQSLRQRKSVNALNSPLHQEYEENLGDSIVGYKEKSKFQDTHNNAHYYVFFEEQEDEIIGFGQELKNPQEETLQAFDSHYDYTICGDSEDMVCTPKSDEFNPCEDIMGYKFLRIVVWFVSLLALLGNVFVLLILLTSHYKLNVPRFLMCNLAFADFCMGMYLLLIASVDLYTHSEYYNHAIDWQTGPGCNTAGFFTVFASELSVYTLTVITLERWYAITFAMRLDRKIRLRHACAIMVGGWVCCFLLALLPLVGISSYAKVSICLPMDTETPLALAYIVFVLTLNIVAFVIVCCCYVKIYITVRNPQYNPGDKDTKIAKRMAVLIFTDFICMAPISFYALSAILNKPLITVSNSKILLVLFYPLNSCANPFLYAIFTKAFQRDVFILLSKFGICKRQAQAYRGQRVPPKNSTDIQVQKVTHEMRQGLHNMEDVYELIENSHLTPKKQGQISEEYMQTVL
Summary of the method: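 Antagonist mode: compound-treated TSHR-expressing HEK293 cells were stimulated with 1.5 ng/mL TSH (final) in presence of Ro20-1724 for 30 min at RT. HTRF cAMP detection after 1 h; each compound tested at 15 concentrations, triplicate.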

[8] = molecular target: Estrogen receptor beta (Homo sapiens) (UniProt Q92731); assay: qHTS assay to identify small molecule agonists of the estrogen receptor beta (ER-beta) signaling pathway (AID 1259377; active = well fitted activation curve with a large enough effect in the signal ratio in the repeat runs, not every such curve was filed as active; the % refers to the signal ratio)
Chain of Estrogen receptor beta (Homo sapiens) (Q92731 whole entry, looked up): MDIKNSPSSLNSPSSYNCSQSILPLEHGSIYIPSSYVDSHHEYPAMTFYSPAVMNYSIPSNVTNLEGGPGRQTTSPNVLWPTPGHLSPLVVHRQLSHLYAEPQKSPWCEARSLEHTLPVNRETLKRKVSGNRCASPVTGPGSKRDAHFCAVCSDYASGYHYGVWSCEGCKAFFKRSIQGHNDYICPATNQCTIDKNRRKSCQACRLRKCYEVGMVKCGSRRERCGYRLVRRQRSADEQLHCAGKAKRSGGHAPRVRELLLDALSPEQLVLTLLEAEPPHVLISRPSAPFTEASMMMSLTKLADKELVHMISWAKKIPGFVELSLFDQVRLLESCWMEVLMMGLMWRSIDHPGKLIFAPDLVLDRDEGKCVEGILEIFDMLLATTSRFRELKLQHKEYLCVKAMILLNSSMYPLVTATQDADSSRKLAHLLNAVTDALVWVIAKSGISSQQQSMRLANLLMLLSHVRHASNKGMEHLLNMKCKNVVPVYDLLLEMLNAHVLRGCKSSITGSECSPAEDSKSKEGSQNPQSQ
Summary of the method: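 HEK293T ER-beta-UAS-bla; 2% charcoal-stripped FBS; cells pre-incubated 6 hr, compound 16 hr, 37C/5% CO2; LiveBLAzer B/G FRET substrate 2 h RT; fluorescence intensity read.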

[9] = molecular target: Estrogen receptor beta (Homo sapiens) (UniProt Q92731); assay: qHTS assay to identify small molecule antagonists of the estrogen receptor beta (ER-beta) signaling pathway (AID 1259378; active = well fitted inhibition curve with a large enough effect in the signal ratio in the repeat runs, not every such curve was filed as active; the % refers to the signal ratio; also: potency is read from the fitted curve at half-maximal effect)
Summary of the method: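 Antagonist mode: compounds added to beta-lactamase reporter HEK293T ER-beta-UAS cells stimulated with E2 (1nM final), 16 hr at 37C. LiveBLAzer B/G FRET substrate, 2 hours room temperature, fluorescence read-out.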

[10] = molecular target: Androgen receptor (Homo sapiens) (UniProt P10275); assay: qHTS assay to identify small molecule agonists of the androgen receptor (AR) signaling pathway in the presence of an antagonist (AID 1259381); also: nearly all actives have a fitted effect of over 15% in size
Chain of Androgen receptor (Homo sapiens) (P10275 whole entry, looked up): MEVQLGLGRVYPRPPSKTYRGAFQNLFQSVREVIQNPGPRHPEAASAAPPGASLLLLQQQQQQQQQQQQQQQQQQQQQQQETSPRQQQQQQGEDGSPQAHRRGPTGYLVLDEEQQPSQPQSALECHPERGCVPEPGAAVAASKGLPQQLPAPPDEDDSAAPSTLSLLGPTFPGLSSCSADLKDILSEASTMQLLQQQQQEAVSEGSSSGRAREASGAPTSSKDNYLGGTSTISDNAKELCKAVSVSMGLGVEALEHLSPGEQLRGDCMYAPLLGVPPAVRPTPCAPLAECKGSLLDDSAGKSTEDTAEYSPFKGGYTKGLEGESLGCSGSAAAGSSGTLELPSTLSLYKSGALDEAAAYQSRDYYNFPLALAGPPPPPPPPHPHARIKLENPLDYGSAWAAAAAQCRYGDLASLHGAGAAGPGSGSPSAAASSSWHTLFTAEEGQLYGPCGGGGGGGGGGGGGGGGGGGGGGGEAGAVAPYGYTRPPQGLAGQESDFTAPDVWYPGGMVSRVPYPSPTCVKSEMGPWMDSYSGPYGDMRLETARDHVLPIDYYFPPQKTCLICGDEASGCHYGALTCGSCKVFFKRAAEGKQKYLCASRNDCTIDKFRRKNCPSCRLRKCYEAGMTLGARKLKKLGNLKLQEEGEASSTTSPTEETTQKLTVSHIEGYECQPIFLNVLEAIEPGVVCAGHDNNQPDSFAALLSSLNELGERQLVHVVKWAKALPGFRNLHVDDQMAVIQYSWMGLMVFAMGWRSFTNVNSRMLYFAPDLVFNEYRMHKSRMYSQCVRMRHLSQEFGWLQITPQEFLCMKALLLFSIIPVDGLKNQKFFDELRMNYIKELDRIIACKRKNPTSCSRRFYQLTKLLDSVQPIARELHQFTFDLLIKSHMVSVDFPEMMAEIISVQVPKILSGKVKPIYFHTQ
Summary of the method: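 Agonist-mode confirmation screen: human MDA-kb2 cells stably expressing luciferase under an MMTV promoter bearing AR and GR response elements, co-treated with 3.0uM nilutamide (final). Luminescence measured after 16hr compound incubation.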

Row | SMILES | Potency [1] | Potency [2] | Potency [3] | Potency [4] | Potency [5] | outcome [6] | Potency [7] | Potency [8] | Potency [9] | Potency [10]
1 | CCC(C)(C)C1CCC(O)CC1 (stereo unspecified) | inactive | inactive | inactive | inactive | inactive | inactive | inactive | – | – | –
2 | CC(C)CCCCCCOC(=O)CCCCC(=O)OCCCCCCC(C)C | inactive | inactive | inactive | inactive | inactive | inactive | inactive | – | – | –
3 | N#C[C@@H]1C[C@@H]2C[C@@H]2N1C(=O)[C@@H](N)C12CC3CC(CC(O)(C3)C1)C2 | inactive | – | inactive | inactive | inactive | inactive | inactive | – | – | –
4 | CC(C)OCC1CO1 (stereo unspecified) | – | inactive | inactive | inactive | inactive | – | – | inactive | inactive | –
5 | Fc1ccccc1[C@@H](F)COC1CCC(Nc2ncnc3[nH]ncc23)CC1 (stereo partly specified) | 12.2 µM (active) | – | 68.6 µM (active) | – | – | inactive | – | – | – | –
6 | Cc1cnc(C)c(C)n1 | inactive | inactive | – | – | – | inactive | inactive | – | – | –
7 | Oc1ccc(Nc2ccccc2)cc1 | inactive | – | – | – | inactive | inactive | – | – | – | inactive
8 | COc1ccccc1N=Nc1c(S(=O)(=O)O)cc2cc(S(=O)(=O)O)cc(NC(C)=O)c2c1O | – | 25.7 µM (active) | inactive | inactive | – | – | – | inactive | inactive | –
9 | CCOC(=O)[C@@H](C)Oc1ccc(Oc2nc3ccc(Cl)cc3o2)cc1 | – | inactive | inactive | inactive | – | – | – | inactive | – | inactive
10 | O=[N+]([O-])c1cccc(S(=O)(=O)NCCNS(=O)(=O)c2cccc([N+](=O)[O-])c2)c1 | inactive | – | inactive | inactive | inactive | – | – | – | – | –
11 | O=C(N[C@@H](c1ccccc1)[C@@H]1CCCCN1)c1cccc(C(F)(F)F)c1Cl | – | – | 54.5 µM (active) | 61.1 µM (active) | inactive | inactive | inactive | inactive | 43.3 µM (active) | –
12 | CC1=C(/C=C/C(C)=C\C=C\C(C)=C\C(=O)O)C(C)(C)CCC1 | inactive | – | – | – | inactive | – | – | – | – | –
13 | Cc1occc1C(=O)Nc1ccc(C(=O)N2CCC(F)(F)/C(=C\C(=O)N3CCC(N4CCCCC4)CC3)c3ccccc32)cc1 | – | inactive | – | inactive | inactive | inactive | inactive | inactive | inactive | inactive
14 | CO/N=C1\CN(c2nc3c(cc2F)c(=O)c(C(=O)O)cn3C2CC2)CC1CN (stereo unspecified) | inactive | inactive | – | inactive | inactive | inactive | inactive | – | – | –
15 | CCCCC1C(=O)N(c2ccccc2)N(c2ccc(O)cc2)C1=O (stereo unspecified) | 7.5 µM (active) | – | 23.7 µM (active) | 29.8 µM (active) | – | – | – | – | – | inactive
16 | O=C(N/N=C/c1ccc([N+](=O)[O-])o1)c1ccc(O)cc1 | 11.9 µM (active) | 11.9 µM (active) | – | inactive | inactive | inactive | inactive | – | – | inactive
17 | CC(C)C(OC(=O)c1ccccc1)C(C)(C)COC(=O)c1ccccc1 (stereo unspecified) | inactive | – | – | inactive | – | inactive | inactive | – | – | –
18 | Cc1ccc(S(=O)(=O)NC2CCCCC2)cc1 | – | inactive | inactive | inactive | inactive | inactive | inactive | inactive | inactive | –
19 | CC1C2CC(CC2C2CCCC(O)C2)C1(C)C (stereo unspecified) | inactive | inactive | – | – | – | inactive | inactive | – | – | –
20 | ON(Cc1ccccc1)Cc1ccccc1 | inactive | – | inactive | inactive | inactive | inactive | inactive | – | – | inactive
21 | c1ccc(COCc2ccccc2)cc1 | inactive | – | inactive | inactive | inactive | inactive | inactive | – | – | –
22 | C[C@@H]1C[C@H]2[C@@H]3CCC4=CC(=O)C=C[C@]4(C)[C@@]3(F)[C@@H](O)C[C@]2(C)[C@H]1C(=O)CO | – | inactive | – | inactive | – | inactive | inactive | inactive | inactive | –
23 | CC1CC(=O)NN=C1c1ccc(NCC(C)(C)NCC(O)COc2cc(Cl)ccc2C#N)cc1 (stereo unspecified) | – | inactive | – | inactive | inactive | inactive | inactive | inactive | inactive | –
24 | NC(=O)Cn1c(=O)cc(CCN2CCN(c3nccc4sccc34)CC2)c2ccc(F)cc21 | 4.86 µM (active) | – | – | inactive | inactive | – | – | – | – | –
25 | CC(C)(CCl)c1ccccc1 | – | inactive | inactive | inactive | inactive | inactive | inactive | inactive | inactive | –
26 | O=C1OCCN1/N=C/c1ccc([N+](=O)[O-])o1 | – | inactive | inactive | inactive | inactive | inactive | inactive | inactive | inactive | –
27 | CCCCCCOC(=O)CCCCCCCC(=O)OCCCCCC | inactive | – | inactive | inactive | – | inactive | inactive | – | – | –
28 | C=CC(C)(C)CC(=O)OC | 27.4 µM (active) | – | 5.46 µM (active) | inactive | – | inactive | inactive | – | – | –
